A selection: hits, their analogues and other compounds. The true share with any hit is near 12%.
HCV inhibitor: qHTS Assay for Inhibitors of Hepatitis C Virus (HCV); Huh7.5.1 HCVcc-Cre infection, luciferase reporter, 44 h; Potency, µM (titrated, usually from 41.8 µM), for inactives: top-dose activity change, negative = inhibition, actives largely listed as inhibitors; actives 3.4% (n = 340,000); AID 651820, 2012; also: % is scaled to controls: 0 for no effect and ±100 for the full control effect
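HCVcc-Cre virus at an moi near 0.5 was added right after compound to cells cultured 4 h from seeding (1,000 cells/well). Luciferase activity was determined 44 h later, 15 min after substrate addition at RT.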
AMA1 RON2 block: qHTS for Inhibitors of AMA1-RON; Towards Development of Antimalarial Drug Lead: Primary Screen. Plasmodium falciparum AMA1 (3D7) - RON2 peptide interaction. AlphaScreen AMA1-biotinylated RON2 peptide binding. Potency, µM (series often up to 58.2 µM), for the others: top-dose activity change, negative = inhibition, hits mostly inhibitors. actives 0.2% (n = 360,000);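 also: 0% = vehicle wells and -100% = peptide control; nearly all actives have a fitted effect of over 45% in size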
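AMA1 (3D7) with his tag at 25 nM final met compounds first, then biotinylated RON2 peptide at 25 nM; detection used donor plus acceptor beads, 10 µg/mL apiece, read by AlphaScreen after 30 min at room temperature.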
SARS PLpro yeast: qHTS of Yeast-based Assay for SARS-CoV PLP; S. cerevisiae expressing SARS-CoV PLpro, growth rescue; Potency, µM (doses to about 32.9 µM), without a hit: top-dose activity, positive = growth rescue, usual class: activators; actives 0.19% (n = 330,000); AID 485353, 2010; calls by dose curve; also: 0% is about no effect; nearly all actives have a fitted effect of over 55% in size
Pf growth 96h: Primary qHTS for delayed death inhibitors of the malarial parasite plastid, 96 hour incubation | AID 504834, 2011 | Potency, µM (titrated, usually from 28.7 µM), without a hit: at the top dose activity change, negative = inhibition, most hits filed as inhibitors | actives 6.9% (n = 320,000) | P. falciparum luciferase reporter growth, 96 h; also: % is scaled to controls: 0 for no effect and ±100 for the full control effect
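P. falciparum expressing integrated firefly luciferase, in erythrocytes at 2% hematocrit, 0.05% parasitemia, incubated with compounds 96 h at 37 C, 5% CO2. Growth inhibition read as loss of luminescence; two-generation exposure targets delayed-death apicoplast inhibitors.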
NS1 inh: qHTS Assay for Inhibitors of Influenza NS1 Protein Function. Potency, µM (doses to about 46.1 µM), inactives show at the top dose activity, positive = more growth. AID 2326, 2010. actives 0.4% (n = 270,000); calls by dose curve; also: actives are rising curves; nearly all actives have a fitted effect of over 50% in size
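A cell-based growth assay was used: compounds that relieve NS1-induced slow growth of budding yeast raise OD600. Assay medium was yeast nitrogen base with ammonium sulphate and -URA supplement, pH 6.0, with 2% galactose.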
Pf growth 48h: Primary qHTS for delayed death inhibitors of the malarial parasite plastid, 48 hour incubation | P. falciparum luciferase growth in erythrocytes, 48 h | Potency, µM (highest dose often 28.7 µM), inactives show top-dose activity change, negative = inhibition, actives largely listed as inhibitors | actives 5.9% (n = 310,000) | AID 504832, 2011; also: % is scaled to controls: 0 for no effect and ±100 for the full control effect
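Parasite viability was followed by luminescence of a genomically integrated firefly luciferase. Cultures held 0.1% parasitemia at 2% hematocrit (final), incubated under 5% CO2 at 37 C.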
The depositor's hits bear a star; ? = inconclusive; . = no result given; [ ] = another dose, or the depositor's remark. Unless noted, calls follow the shape of the dose curve; as a rule, active = well fitted curve in the direction sought with a large enough effect; inconclusive = small, poorly fitted or top-dose-only effect, or another doubt; inactive = no such curve, though single readings can be large; an effect the other way counts as inactive or inconclusive. Potency is read from the fitted curve at half-maximal effect.

SMILES	HCV inhibitor	AMA1 RON2 block	SARS PLpro yeast	Pf growth 96h	NS1 inh	Pf growth 48h
O=C(c1cc2sccc2n1Cc1ccccc1)N1CCN(c2nc3ccccc3s2)CC1	4.5µM*	-22%	-16%	?	?	?
COc1ccc(-n2c(SCC(=O)NCC3CCCO3)nc3c(c2=O)SCC3)cc1 (centres undefined)	27%	-5%	-1%	17%	6%	9%
COc1ccc2c(c1)/C(=C\c1cccc(/C=C3/C(=O)Nc4ccc(OC)cc43)n1)C(=O)N2	2.8µM*	-9%	.	.	.	.
Nc1ccc(-n2c(N)c(C(=O)NCc3ccc4c(c3)OCO4)c3nc4ccccc4nc32)cc1	2.5µM*	28%	.	.	14%	.
Cc1ccccc1SC1CCN(Cc2nc(C3CC3)no2)CC1	16%	-2%	0%	?	-3%	-1%
Cc1c(-c2cccs2)[n+](=O)c2c(n1[O-])CCCCC2	-2%	-4%	-3%	10µM*	5%	-3%
O=C1CCC(C(=O)N2CCC(O)CC2)CN1CCc1ccc(Cl)cc1 (centres undefined)	26%	3%	-1%	2%	6%	19%
CN(CC(=O)Nc1ccccc1Cl)C(=O)COC(=O)C1CCN(c2ccc(C(F)(F)F)cn2)CC1	8%	0%	0%	58%	.	-6%
Cc1ccc(C)c(Cn2nnc3c(=O)[nH]c(C4CCN(S(=O)(=O)c5ccc(S(=O)(=O)NC6CC6)cc5)CC4)nc32)c1	?	-19%	2%	-1%	20%	2.6µM*
CCN(CC)S(=O)(=O)c1ccc(NC(=O)COC(=O)CNS(=O)(=O)/C=C/c2ccccc2)cc1	-11%	-6%	-13%	8%	-28%	-7%
Clc1ccc(CO/N=C(\Cn2ccnc2)c2ccc(Cl)cc2Cl)c(Cl)c1	.	.	.	1.9µM*	.	4.3µM*
CCCOC1CCCN(C(=O)c2ccc3oc(C(C)C)nc3c2)C1 (centres undefined)	13%	-6%	-4%	34%	3%	8%
COc1cc(-c2coc3c(C(=O)NCc4ccc(OC)c(OC)c4)cccc23)ccc1O	.	-15%	.	.	.	.
CCOc1ccc2c(c1)C(c1ccc(C)o1)=NNC(c1ccncc1)=N2	?	52%	-6%	3%	.	1.5µM*
COc1ccc(OCCC(=O)OCC(=O)NCc2ccc(F)cc2)cc1	-1%	-4%	-5%	12%	.	4%
COc1cc(CNC(C)(C)C)cc(Br)c1OCc1cccs1	20µM*	-4%[11.6 µM]	30%	19%	-1%	?
Cc1cc(NC(=O)CSc2nc3ccccc3c(=O)n2C(C)c2ccccc2)no1 (centres undefined)	?	-5%	-3%	12µM*	20%	.
CCC1=C(OC(=O)N(CC)CC)N2C(=O)OC(=NCC3CC3)[C@]2(C)[C@H]2C1=CC[C@H]1C(=O)N(C)C(=O)[C@H]12	-12%	-4%	4%	10µM*	-3%	8.3µM*
CC(=O)NC(C)c1cc(Cl)c2ccccc2c1O (centres undefined)	.	.	0%	24%	.	-1%
COc1cc(C2C(C#N)=C(N)OC3=C2C(=O)CCC3)cc(OC)c1OC(=O)N1CCOCC1 (centres undefined)	13%	-5%	16%	4.7µM*	2%	-23%
O=C(Nc1ccc2c(c1)OCO2)c1cc2nc(C3CC3)cc(C(F)(F)F)n2n1	-27%	13%	3%	0.042µM*	13%	11%
CCOc1ccc(CCNC(=O)CCn2ccc3cc(S(=O)(=O)N4CCCC4)ccc32)cc1	13µM*	-6%	-6%	?	-3%	?
Cc1cc2nc(C)c(Cl)c(=O)n2[nH]1	9%	22%	0%	0%	.	-11%
CCCCN(C(=O)c1ccc(N(C)S(=O)(=O)c2ccc(C)cc2)cc1)c1c(N)n(CC(C)C)c(=O)[nH]c1=O	15%	-1%	.	.	.	.
CN(C)CCN(C(=O)c1ccc(N2C(=O)CCC2=O)cc1)c1nc2cc3c(cc2s1)OCCO3	.	.	-1%	0%	.	100%
c1ccc(CN2CCN(c3nc4ccccc4c4ccccc34)CC2)cc1	?	-8%	-22%	.	-51%	.

Screening data from PubChem.
